Here are results for 53 compounds from PubChem BioAssay AID588342 (National Center for Advancing Translational Sciences (NCATS), 2011).

Molecules are shown by their SMILES. The whole screen tested about 360,000 compounds, of which about 25,000 (6.9%) were called active. Not shown: some 9% with an inconclusive outcome. The full list was thinned out, with actives kept by preference. Unmarked numbers belong to inactive results. Calls come from the whole dose curve; as a rule, active = well fitted inhibition curve with a large enough effect; inconclusive = small, poorly fitted or top-dose-only effect; inactive = flat fitted curve, though single readings scatter.

This assay deals with Luciferin 4-monooxygenase (Photinus pyralis) (UniProt P08659). As to the kind of experiment: qHTS profiling assay for firefly luciferase inhibitor/activator using purifed enzyme and Km concentrations of substrates (counterscreen for miR-21 project).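 For activity change, negative = inhibition: plate controls were vehicle for no effect and reference inhibitor for full effect.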 Note: nearly all actives have a fitted effect of over 55% in size. The settings on record: purified FLuc, luminescence inhibition; series mostly up to 57.5 µM; activity change, negative = inhibition: at the top concentration. The text has this: MLPCN Grant: 1 R21 NS059478-01 (miR-21 grant) Assay Provider: NCGC NCGC Assay Overview: Firefly (Photinus pyralis) luciferase is one of the most commonly used transcriptional reporters for a number of reasons. It is considered one of the more dynamically responsive reporters -that is, responsive to changes in reporter transcription - as it requires no post-translational modifications and is enzymatically active directly after protein synthesis (Wood, 1998). Additionally, the half-life of the luciferase protein is short relative to other reporter-gene products (Wood, 1995). Whereas reporters with long half-lives potentially allow for increased signal due to accumulation of reporter-gene product, once accumulated in the cell, dynamic changes in reporter-gene expression may be difficult to detect(Fan and Wood, 2007; Almond et al., 2004). It has been shown that wild-type P. pyralis luciferase has a half-life of approximately […] hours in mammalian cells (Thompson et al., 1991). Firefly luciferase reporter-gene assays are also generally considered one of the most sensitive assay types (Wood, 1995; Wood, 1998). Although light produced in a bioluminescence reaction is of lower intensity than that produced during fluorescence emission, this is offset by little to no background light inherent to luminescent assays. Thus the luciferase reporter can be expressed at much lower levels than fluorescent proteins while still providing robust signal. # However, it was initially observed, in 1991, by Thompson et al., that compounds that resemble the substrates of firefly luciferase (FLuc) can act as competitive inhibitors of the enzyme, and that these compounds, upon interaction with luciferase in the cell, can actually stabilize the protein and increase its half-life. Accumulated intracellular FLuc protein can be measured as an increase in luminescence signal, upon addition of detection reagents (which contain high concentrations of FLuc substrates) commonly used in high-throughput screening. In cell-based reporter gene assays that use FLuc as the reporter gene to quantitate the potential influence of a given compound against the target biology, this apparent increase in luminescence can mistakenly be interpreted as identification of a compound that is active against the target of interest. This is the case for the miR-21 FLuc reporter gene assay used to identify inhibitors of the miR-21 pathway (PubChem AID 2289) - compounds of interest will inhibit miR-21 biogenesis/expression or activity, and are identified by causing an increase in luminescence, due to increased FLuc translation. However, FLuc inhibitory compounds that stabilize the FLuc protein will give an identical read-out, making it difficult to distinguish compounds that are active against the target from those active against FLuc. Previous profiling work to determine the prevalence of compounds that affect FLuc enzymatic activity (PubChem AID 411) identified that ~3% of the MLSMR library (then at ~72K) inhibited FLuc. […] Since the MLSMR had grown to ~350K compounds, and since it was expected that a significant percentage of compounds found active in the miR-21 FLuc assay would be FLuc inhibitors, the library was screened for activity against FLuc using a biochemical assay of purified FLuc and KM concentrations of FLuc substrates (D-luciferin and ATP).
Chain of Luciferin 4-monooxygenase (Photinus pyralis) (P08659 whole entry, looked up): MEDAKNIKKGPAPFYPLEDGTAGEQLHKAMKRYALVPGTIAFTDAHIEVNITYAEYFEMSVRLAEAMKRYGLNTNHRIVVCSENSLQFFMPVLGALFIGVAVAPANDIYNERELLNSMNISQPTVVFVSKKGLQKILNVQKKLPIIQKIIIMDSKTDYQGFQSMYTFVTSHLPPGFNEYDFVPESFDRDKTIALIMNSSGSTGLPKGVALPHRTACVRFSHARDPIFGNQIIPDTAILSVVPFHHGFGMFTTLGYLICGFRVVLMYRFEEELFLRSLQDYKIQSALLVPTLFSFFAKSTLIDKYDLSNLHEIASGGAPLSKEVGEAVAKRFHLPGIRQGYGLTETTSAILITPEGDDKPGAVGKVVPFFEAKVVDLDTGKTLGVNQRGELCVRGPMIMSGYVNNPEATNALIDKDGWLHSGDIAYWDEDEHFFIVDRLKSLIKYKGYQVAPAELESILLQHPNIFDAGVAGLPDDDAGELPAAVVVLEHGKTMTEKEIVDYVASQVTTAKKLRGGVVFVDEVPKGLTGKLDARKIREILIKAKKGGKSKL
NCGC Assay Protocol Summary: Reagents: 50mM Tris acetate, pH 7.5; 10mM Mg acetate; 10uM D-luciferin (Sigma #L9504); 10uM ATP; 0.01% Tween-20; 0.05% BSA; 10nM P. pyralis luciferase (Sigma #L9506) Control compounds used were two known firefly luciferase inhibitors (compounds (2) and (5) in Auld et al., 2010), and DMSO. […]
(qHTS replaces the single test concentration by a dilution series.)
Take `O=C(NCCCO)c1nn(-c2ccc(Cl)cc2)nc1CO`: the “activity change, negative = inhibition” value was -18.3%. Regarding `Cn1c(=NC(=O)c2ccco2)sc2cccc(F)c21`, the Potency is 3.38 µM (active). As to `Cc1ccc(NC(=O)Cn2c(=O)n(-c3ccccc3)c(=O)c3c4c(sc32)CCCC4)cc1`, the “activity change, negative = inhibition” value is 2.01%. The same measure, in the same setting: the value for `Cc1ccccc1NC(=O)Cn1cc(C(=O)c2cccs2)c2ccccc21` was -10.7%; that for `CC(=O)Nc1ccc(OC(=O)COc2ccc(Br)cc2)cc1` was -1.37%. Same read-out and setting: to `O=C(Nc1ccccc1N1CCCCC1)c1ccc2nccnc2c1` belongs -1.25%; to `CCOc1ccc(NC(=S)N2CCC(NC(=O)c3ccccc3)CC2)cc1`, 0.225%. As to `CC(=O)c1cccc(NC(=S)N2CCN(S(C)(=O)=O)CC2)c1`, the “activity change, negative = inhibition” value is -1.09%.

Regarding `COc1cccc(CNC(=O)C2CCC(CNS(=O)(=O)c3cccs3)CC2)c1` (stereo not drawn), the “activity change, negative = inhibition” value was -0.944%. Regarding `CCc1ccc2nc3sc(C(=O)Nc4nnc(CC)s4)c(N)c3cc2c1`, the Potency was 2.39 µM (active).

In the case of `CCOc1ccccc1NC(=O)CCn1cnnn1`, the “activity change, negative = inhibition” value is 2.57%.

As for `CCCN(CC1CC1)C(=S)NC(=O)c1ccccc1Br`, the “activity change, negative = inhibition” value is -1.63%. With `CC(=O)c1sc(NC(=O)C2=NN(c3ccccc3)C(=O)CC2)nc1C`, the “activity change, negative = inhibition” value was -8.27%. Take `COc1cc(OC)cc(C(=O)NCCSCc2ccc(Cl)cc2)c1`: the “activity change, negative = inhibition” value was 3.1%. Still for that read-out and setting: the value for `COc1ccc(S(=O)(=O)N2CCOCC2)cc1NC(=O)CSc1cc(C)ccc1C` was 1.8%; that for `CCOC(=O)C1CCN(C(=O)c2cccc(S(=O)(=O)N(CC)c3ccccc3)c2)CC1` was 1.65%. For `Cc1oc(-c2ccccc2)nc1Cn1c(SCc2cccc(C(F)(F)F)c2)nc2cccnc21`, the “activity change, negative = inhibition” value was -14.9%. Regarding `COc1cccc(OCCn2c(-c3ccc(Br)cc3)nc3ccccc3c2=O)c1`, the “activity change, negative = inhibition” value was -7.08%. On the same count and under the same terms, the value for `COc1ccc(-c2nc3scc(CCNS(=O)(=O)c4cc(F)ccc4OC)n3n2)cc1OC` was -15.7%. On the same count and under the same terms, to `O=C(Nc1cc(C(F)(F)F)ccc1Cl)c1nc2ccccc2nc1N1CCCCC1` belongs 0.203%; to `OCC1(Cc2ccccc2)CCN(Cc2cc3ccccc3o2)CC1`, 3.73%. Consider `O=C(NC(=S)Nc1ccccc1C(=O)O)c1ccc(-c2ccc(Br)cc2)o1`, for which the Potency is 26.9 µM (active). For `CC1CCN(C(=O)c2ccc(CSc3ccc(Cl)cc3)cc2)CC1`, the “activity change, negative = inhibition” value is -1.34%. `Cc1cc(C)c(NC(=O)c2cc3sc(Cl)cc3n2C)c(C)c1`: the “activity change, negative = inhibition” value was -8.09%. The same measure, in the same setting: the value for `Cc1ccn2c(=O)c(NC(=O)c3cccc4ccccc34)c(C)nc2c1` was 0.894%; that for `Cc1ccccc1CCNC(=O)C1CCN(c2nc3ccccc3nc2C(F)(F)F)CC1` was -6.81%. The same measure, in the same setting: to `Cc1ccc(Cl)cc1NC(=O)NC1COc2ccccc2C1` (stereo not drawn) belongs 0.229%.

As for `Cc1cc(C)nc(S/C=C/C(=O)c2ccccc2)n1`, the Potency is 3.79 µM (active).

In the case of `COc1ccccc1C(=O)Oc1ccc(N2C(=O)CCC2=O)cc1`, the “activity change, negative = inhibition” value is -18.3%. The same measure, in the same setting: the value for `CC[C@H](C)C(=O)N[C@H]1CCCN1C(=O)/C=C/c1ccccc1` was 4.5%. `O=S(=O)(c1ccc(C2CCCCC2)cc1)N1CCN(c2ccc(Cl)c(Cl)c2)CC1`: the “activity change, negative = inhibition” value was -0.965%. On the same count and under the same terms, the value for `Cc1ccc(CN2COc3cc(C)c4c(oc(=O)c5ccccc54)c3C2)cc1` was -7.2%. Take `CCN(CC)S(=O)(=O)c1ccc(C)c(NC(=O)COc2ccc(Br)cc2Cl)c1`: the “activity change, negative = inhibition” value was 3.98%. Regarding `Cc1csc(SCC(=O)Nc2sccc2C#N)n1`, the Potency was 2.13 µM (active). `O=C(Nc1ccc(F)cc1)c1cc2c(s1)CCCC2`: the Potency was 1.9 µM (active). In the case of `O=C1c2ccccc2C(=O)N1CCC#Cc1ccc2cc(C3(O)CCCCC3)oc(=O)c2c1`, the “activity change, negative = inhibition” value was 1.37%. Turning to `Cc1ccc(/C=N/NC(=O)Cn2ccc(C(F)(F)F)n2)o1`, the “activity change, negative = inhibition” value is -4.37%. Still for that read-out and setting: to `CCCNC(=O)C(CC)n1nc(CC)n2c(cc3oc(C)cc32)c1=O` (stereo not drawn) belongs -5.44%; to `COc1ccc(/C=C/CN2CCN(Cc3ccc(C)cc3)C(CCO)C2)cc1` (stereo not drawn), -3.37%; to `Cc1ccc(OCCSc2nc(C)c(Cc3ccccc3)c(=O)[nH]2)cc1`, -5.18%. Still for that read-out and setting: to `Cc1ccc(S(=O)(=O)NCCSc2ccccc2)cc1[N+](=O)[O-]` belongs 6.22%; to `Cc1ccc(Nc2ncnc3c2cnn3C)c(C)c1`, -2.04%. With `CC(C)(C)c1ccc(/C=C/C(=O)Nc2ncccn2)cc1`, the Potency is 4.78 µM (active). As to `CCOC(=O)c1c(S(=O)(=O)NCC(=O)Nc2ccc(Cl)c(C(F)(F)F)c2)c(C)n(C)c1C`, the “activity change, negative = inhibition” value is -14.6%. Same read-out and setting: the value for `CCOc1ccc(NC(=O)Nc2ccc(N(C)C(C)=O)cc2)cc1` was 0.16%. Take `Cc1nn2c(=O)cc(COC(=O)c3cccc(NC(=O)COc4ccccc4Cl)c3)nc2s1`: the Potency was 3.01 µM (active).

With `O=C(NC1=NCCS1)c1ccc(Cl)s1`, the Potency was 23.9 µM (active). Take `O=S(=O)(c1ccccc1)c1nc(-c2ccc(Cl)cc2Cl)oc1N1CCCCC1`: the “activity change, negative = inhibition” value is -0.863%.

Regarding `CC(C)CC(=O)NCC(c1ccc2c(c1)OCO2)N1CCN(c2ccc(F)cc2)CC1` (stereo not drawn), the “activity change, negative = inhibition” value is -1.61%.

`O=C(/C=C/c1ccccc1[N+](=O)[O-])OCC(=O)N1CCCC1`: the “activity change, negative = inhibition” value was -2.54%. Regarding `Cc1ccc(-c2nc(COC(=O)c3c(C)noc3C)cs2)cc1`, the Potency is 9.53 µM (active). On to `CCCNC(=O)CCC(=O)N1Cc2ccccc2Oc2ncccc21`, for which the “activity change, negative = inhibition” value is -0.325%. As to `CCCCc1nnc(NC(=O)CSc2nc(N)cc(=O)[nH]2)s1`, the “activity change, negative = inhibition” value is -14.7%.
